Reference: the supplement of paper PMC3334620
Over roughly 33,000 sequences, “E-score (-0.5 to 0.5)” has its median near -0.036; the highest 2% begin near 0.37. The entries come from a sample that favours the highest values as a whole.

Biological target: T1, Yer064c (UniProt P40041)
T1 sequence: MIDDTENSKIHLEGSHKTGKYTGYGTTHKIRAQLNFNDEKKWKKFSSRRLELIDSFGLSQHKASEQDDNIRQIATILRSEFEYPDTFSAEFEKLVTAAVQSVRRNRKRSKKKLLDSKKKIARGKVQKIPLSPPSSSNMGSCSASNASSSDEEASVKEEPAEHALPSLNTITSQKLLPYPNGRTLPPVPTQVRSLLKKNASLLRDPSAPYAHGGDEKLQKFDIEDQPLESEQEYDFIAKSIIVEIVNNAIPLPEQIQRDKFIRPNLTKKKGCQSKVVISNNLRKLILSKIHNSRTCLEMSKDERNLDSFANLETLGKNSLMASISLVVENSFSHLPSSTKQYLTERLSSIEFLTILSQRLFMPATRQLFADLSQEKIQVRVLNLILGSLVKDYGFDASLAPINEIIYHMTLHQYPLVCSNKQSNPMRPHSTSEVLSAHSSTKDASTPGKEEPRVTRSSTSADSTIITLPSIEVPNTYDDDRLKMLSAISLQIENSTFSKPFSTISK
Test: PBM E-score (8-mer binding enrichment) (E-score (-0.5 to 0.5)); higher = stronger / more preferred TF binding
Settings: protein concentration: 200 nM; construct: GST-full length
Method in brief: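 Using PURExpress in vitro transcription/translation, GST-tagged yeast transcription factors were made in full-length or DNA-binding-domain form. These were applied at about 100-200 nM to double-stranded universal all-10-mer Agilent arrays, and bound protein was detected with fluorescent anti-GST. Scans were normalised with masliner before the Universal PBM Analysis Suite assigned E-scores to ungapped eight-base words pooled with their reverse complements.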

Row | Sequence | PBM E-score
1 | GAGTCAGA | 0.472
2 | GAGGACTC | 0.387
3 | CGAGACTA | 0.37
4 | TAGACTGA | 0.122
5 | CACTACTC | 0.112
6 | CACTCTGC | -0.0532
7 | CGCGACTA | 0.397
8 | CTCGGTGA | 0.137
9 | AAGACTGA | 0.347
10 | AGGCGACG | -0.346
11 | AATAATCA | 0.382
12 | ATCCGGAC | -0.228
13 | GTCATACA | 0.374
14 | CAATCATA | 0.371
15 | ACTCTTAT | 0.241
16 | AGATTCCA | 0.0276
17 | CTTGCCAC | 0.0476
18 | ACCTCCAA | 0.0762
19 | ACAGGGCA | -0.128
20 | CAGAGTCG | 0.324
21 | AATCACTA | 0.373
22 | CGTGATCC | -0.251
23 | AGTTGCCC | 0.00742
24 | CATTACCC | 0.0868
25 | TAGTCACA | 0.478

Row | Sequence | PBM E-score
26 | CTAATCAA | 0.264
27 | GTCTATCA | 0.0174
28 | CTAGTCAA | 0.383
29 | ATGGGCGA | 0.0478
30 | CCGACTAC | 0.325
31 | TGACTACA | 0.476
32 | CGATTCCA | -0.102
33 | ACATGAGC | 0.046
34 | TCTCATCA | 0.115
35 | CAATTGCG | -0.0914
36 | TGGGCTAA | -0.0729
37 | GATCATTA | 0.128
38 | AGTCAGCA | 0.455
39 | CGAGTCTA | 0.132
40 | AGAAGTCC | -0.056
41 | CGAGCCGC | -0.00093
42 | AAAGACTG | 0.157
43 | CGGCTGAA | 0.0435
44 | AATCAGTA | 0.234
45 | AGTGAGTG | 0.0771
46 | ATGACTGG | 0.409
47 | CTGATTGA | 0.305
48 | TACTACCA | 0.00773
49 | AGTCATCA | 0.485
50 | CGAGAATA | -0.0825

Row | Sequence | PBM E-score
51 | CCCTCTTA | -0.103
52 | CAGTAGTA | 0.111
53 | CGTCATTC | -0.0565
54 | GCACCCCC | -0.268
55 | CAATCATC | 0.422
56 | GCGATCCA | -0.145
57 | CCACTAAG | 0.0593
58 | ATCCACTC | -0.0532
59 | ATTCCAGG | 0.118
60 | CTGACTAC | 0.469
61 | AAATAGTC | 0.382
62 | CGCCCTTC | -0.212
63 | CAGTCAAC | 0.36
64 | AAAACAGG | -0.126
65 | AACTCTCG | -0.105
66 | GGGTCAGA | 0.00219
67 | TAGGGCGA | 0.0759
68 | AGACTCTG | 0.301
69 | ACATCGAT | 0.00682
70 | AGGTCACT | 0.0701
71 | CACTCCCC | -0.147
72 | ACGAGTTG | -0.0661
73 | AAGTAGTG | -0.157
74 | TAATGGCA | -0.172
75 | ATGAAAGG | -0.0528

Row | Sequence | PBM E-score
76 | CGATGAAA | 0.0671
77 | ATAATCCC | -0.227
78 | AAGATGCC | -0.214
79 | CATAGTCA | 0.466
80 | AGGAGCTC | -0.0695
81 | AACTCATC | 0.33
82 | CCTGACAA | -0.124
83 | ATAGAACC | 0.0363
84 | GCTATGAC | 0.307
85 | ATCAGGAA | 0.00077
86 | ACGACTCC | 0.423
87 | GCTGACAA | 0.00774
88 | GAAGATCC | -0.181
89 | ACTAAGTA | 0.235
90 | AGGGATAG | -0.255
91 | ATTTGTCG | -0.0532
92 | AGCCCCCT | -0.382
93 | AGGTACCG | -0.156
94 | AATTGACC | -0.0998
95 | CAATCAGA | 0.208
96 | AAATGAAG | 0.0192
97 | AGTCTTTC | 0.372
98 | GGCGCGAA | -0.0884
99 | GGGGTGGA | -0.205
100 | CACTAAAC | 0.108

Row | Sequence | PBM E-score
101 | CCTCATTA | 0.0877
102 | ACTACTAA | 0.25
103 | TCGTAGCA | 0.128
104 | GCTAATCA | 0.372
105 | ACTCACTC | 0.371
106 | ACTCAACT | 0.337
107 | CCGGCATC | -0.251
108 | CATCATAC | 0.215
109 | GGGACTAC | 0.228
110 | AGAAGACG | -0.0622
111 | ATTCTCTA | 0.0286
112 | CATTCATA | 0.195
113 | AGAGCTGA | 0.0408
114 | ATAATCTC | 0.137
115 | GTCGCTCA | 0.171
116 | GTTGACGA | 0.126
117 | ATGAATCA | 0.48
118 | CGGCGAGC | -0.108
119 | TATAATCA | 0.387
120 | CACTCCTA | -0.0701
121 | CTGTCACA | 0.16
122 | ACGTTATA | 0.0989
123 | GACTCCCC | 0.405
124 | CAAAGTCG | 0.167
125 | AACACACC | 0.0884

Row | Sequence | PBM E-score
126 | CCGGCAAG | -0.156
127 | CCAGGATC | -0.0208
128 | TCGACTAA | 0.373
129 | TCTCCCCA | -0.153
130 | AACTATTA | -0.00806
131 | ATCAGTCG | 0.296
132 | GCTTCGAC | -0.126
133 | ACCAGCGC | -0.221
134 | AGTTAGTA | 0.196
135 | GTCACTCA | 0.334
136 | ATTTAGTC | 0.444
137 | GACTCGTA | 0.419
138 | ATGATTTA | 0.415
139 | GTGATTGA | 0.401
140 | AAGACTGT | 0.254
141 | CCGACTGA | 0.192
142 | ACGGAGAT | 0.0115
143 | ACGCCTAG | -0.133
144 | ATCATGAG | 0.34
145 | CATAGCAA | -0.0521
146 | CGTTATCC | -0.11
147 | CACTTTAC | 0.0259
148 | AGAAGTCA | 0.43
149 | GTGGGTTA | 0.103
150 | ACCACTCT | -0.0617

Row | Sequence | PBM E-score
151 | AGATGACT | 0.487
152 | ATTCATTA | 0.21
153 | AAGACAAT | -0.0159
154 | GATCACTA | 0.135
155 | TACTCATA | 0.343
156 | CTTTAGCA | -0.154
157 | GGGCAAGA | -0.0907
158 | TAAACCAA | -0.0214
159 | AGTCGCTA | 0.371
160 | AGTCGATA | 0.179
161 | ACGACTCA | 0.477
162 | TGAATCAA | 0.419
163 | ATGTCAGC | -0.0283
164 | CGTGAGCC | 0.0694
165 | AGAGTCAC | 0.485
166 | AGTACTCG | 0.261
167 | ATAAGTCA | 0.438
168 | ATAATCAT | 0.45
169 | AAGCGGGA | -0.239
170 | AATATAAA | 0.0817
171 | TCGCTCCA | -0.0823
172 | CGAAGTCC | 0.0182
173 | CGAACTCA | 0.225
174 | GGGAATAA | -0.128
